The record followed here is PubChem BioAssay AID2384 (Southern Research Specialized Biocontainment Screening …, 2010).

Screen size: about 2,300 compounds; about 1,100 (48%) were called active. How the calls were made is not given here. So high a share suggests a set chosen from earlier hits. Some of the results follow. Results with a measured potency or affinity are listed apart.

The assay is described as follows: inhibitors in S. typhi counter-screen strain, dose response, counter-screen for PhoP regulon inhibitor project, fluorescence, 4 h (AID 2384). Conditions: S. typhi GFP reporter counter-screen; series mostly up to 150 µM; inhibition: at the top concentration.
For `O=C(O)c1ccc(S(=O)(=O)NC2CC2)cc1`, the “inhibition” value was 16% (inactive).
Regarding `Cc1ccc(OCCCCn2c(CO)nc3ccccc32)cc1`, the “inhibition” value is 22.4% (inactive).
As to `CCCCOc1ccc(-c2nnn(CC(=O)Nc3ncc(CC(=O)OCC)s3)n2)cc1`, the “inhibition” value was -14% (inactive).
On to `Cc1cccc(OCc2nnc(SCC(=O)N3CCCC3)n2C)c1`, for which the “inhibition” value was 9.88% (inactive).
To `Cc1ccc2nc(/C(C#N)=C\c3ccc(N4CCCCC4)c([N+](=O)[O-])c3)[nH]c2c1` belongs 17.9% [at 9.38 µM] (inactive); to `CCCCc1cc(=O)oc2cc(C)cc(OCC(=O)NCC3CCC(C(=O)O)CC3)c12` (configuration not stated), 20.5% (inactive); to `Cc1c(C(=O)O)sc(=S)n1-c1ccc(Cl)cc1`, -14.3% (inactive).
To `Cc1cccc(N2C(=O)CS/C2=N\NC(=O)c2ccc(Br)cc2)c1C` belongs 33.8% (inactive); to `O=C1c2ccc3c4c(ccc(c24)C(=O)N1c1cccc(O)c1)C(=O)N(c1cccc(O)c1)C3=O`, -25.5% (inactive); to `Cc1ccc(/C=C2\SC(=S)N(c3cccnc3)C2=O)o1`, -11.2% (inactive).
The same measure for `CC(=O)NCc1ccc(C(=O)CSc2nnc(-c3ccncc3)n2Cc2ccccc2)o1`: 5.35% (inactive).
Regarding `COc1ccc(S(=O)(=O)N[C@H](C(=O)N2CC[C@@]3(O)CCCC[C@H]3C2)c2ccccc2)cc1`, the “inhibition” value is 8.21% (inactive).
The same measure for `COc1ccc(OC)c(S(=O)(=O)N2CCC(C(=O)NCCc3ccc(OC)c(OC)c3)CC2)c1`: 11.8% (inactive); for `COc1ccc(OC)c(NC(=O)CCNS(=O)(=O)c2ccc3c(c2)c(=O)n(C)c(=O)n3C)c1`: -22.5% (inactive); for `Clc1ccc(OCc2nn3c(C4CCCCC4)nnc3s2)c(Cl)c1`: 3.08% (inactive).
Turning to `O=C(CCCOc1ccc(Cl)cc1Cl)NNC(=O)C1CCC1`, the “inhibition” value was -6% (inactive).
With `CC(C)OC(=O)Cn1c(=O)sc2ccccc21`, the “inhibition” value was 12.4% (inactive).
With `CC/C(=N\Nc1ccnc2cc(Cl)ccc12)c1ccc(O)cc1`, the “inhibition” value is 37.8% (inactive).
`Cc1ccc(NC(=O)CS(=O)CC(=O)Nc2ccccc2-c2ccc(C)o2)cc1` (configuration not stated): the “inhibition” value was -5.22% (inactive).
`Cc1ccc(NC(=O)Cc2ccc(F)cc2)cc1`: the “inhibition” value is 1.72% (inactive).
As to `CC1CCN(CC(CS(=O)(=O)c2ccc([N+](=O)[O-])cc2)N2CCC(C)CC2)CC1` (configuration not stated), the “inhibition” value is 5.45% (inactive).
To `C=CCN(c1ccccc1)S(=O)(=O)c1cccc2cccnc12` belongs 16.4% (inactive); to `CC1CC(C)CN(S(=O)(=O)c2cccc3cccnc23)C1` (configuration not stated), 18.1% (inactive); to `Cc1cc(C(=O)OCC(=O)Nc2cccc(S(=O)(=O)N3CCOCC3)c2)c(C)o1`, 13.7% (inactive).
Take `Cc1nc(N=Nc2ccc(O)cc2)n[nH]1`: the “inhibition” value was -1.9% (inactive).
`Cc1cccc(-n2ccnc2CN2CCN(C3CCCC3)C(CCO)C2)c1` (configuration not stated): the “inhibition” value is 10.4% (inactive).
To `O=C1c2[nH]nc(-c3ccccc3O)c2C(c2ccc(F)cc2)N1CC1CCCO1` (configuration not stated) belongs 20% (inactive); to `COc1ccccc1-c1cc2nc(C)c(CCC(=O)NC(C)CCc3ccco3)c(C)n2n1` (configuration not stated), -15.5% (inactive); to `O=C(/C=C/c1ccc(Cl)cc1)NCCCn1ccnc1`, 0.67% (inactive).
With `O=C(NCCCn1ccnc1)c1cc2c(ccc3ccccc32)o1`, the “inhibition” value is 2.24% (inactive).
To `CC(=O)CC1OC(=O)C(Br)=C1NCc1ccccc1` (configuration not stated) belongs -3.4% (inactive); to `Cc1ccc(-n2c(Cc3noc4ccccc34)n[nH]c2=S)cc1`, 10.6% (inactive); to `CCn1c(-c2ccncc2)n[nH]c1=S`, 12.1% (inactive).
To `O=C(OCCCN1C(=O)c2ccccc2C1=O)c1ccco1` belongs -5.7% (inactive); to `OCC[C@H]1C[C@H](O)[C@@H](O)[C@@]2(Cc3ccccc3CO2)O1`, -6.02% (inactive); to `Cc1ccc(N(CC(=O)Nc2c(C)n(C)n(-c3ccccc3)c2=O)S(C)(=O)=O)cc1C`, -19.8% (inactive).
As to `Cc1nc2ccccc2nc1N/N=C/c1ccc(O)cc1O`, the “inhibition” value was -11.7% (inactive).
As to `Oc1ccc(C=NC2CCCCC2)c(O)c1`, the “inhibition” value is 3.6% (inactive).
With `CCN(CCCNC(=O)c1cn(CC)c2ccc(S(=O)(=O)N(C)C)cc2c1=O)c1cccc(C)c1`, the “inhibition” value is -22.2% (inactive).
`Clc1ccc(CONc2ncnc3nonc23)c(Cl)c1`: the “inhibition” value was 5.19% (inactive).
Consider `COc1ccc(OC)c(C2=NO[C@@H]3C(=O)N(c4cc(Cl)ccc4OC)C(=O)[C@H]23)c1`, for which the “inhibition” value is 12.2% (inactive).
For the compound `CC(C)(C)CC(=O)Nc1nnc(SCC(=O)N2CCCCC2)s1`, the “inhibition” value was -8.51% (inactive).
Consider `Cc1cc(C)c(S(=O)(=O)Nc2ccccc2C(=O)OCC(=O)NCc2ccccc2)c(C)c1`, for which the “inhibition” value is 9.32% (inactive).
To `CC1Cc2ccccc2N1S(=O)(=O)c1cccc(C(=O)N2CC(=O)Nc3ccccc32)c1` (configuration not stated) belongs -16.2% (inactive).
For the compound `Cn1c(-c2ccc(Cl)cc2)cnc1N`, the “inhibition” value is -7.06% (inactive).
The same measure for `O=[N+]([O-])c1ccc(-c2cnc(NO)nc2)cc1`: -23.9% (inactive); for `CCC(O)CNc1nc(SC)nc2sc3c(c12)CCN(C)C3` (configuration not stated): 16.6% (inactive); for `c1ccc(CSc2ccc(-c3cccs3)nn2)nc1`: 4.57% (inactive).
In the case of `COc1ccc(C(=O)C[n+]2cc(Br)cc3ccccc32)cc1[N+](=O)[O-]`, the “inhibition” value is 29.9% (inactive).
To `c1ccc2c(Nc3nnc(-c4ccncc4)s3)cccc2c1` belongs 24.4% (inactive).
The same measure for `CC(/C=C\c1cccnc1)=C/C(=O)O`: -16.1% (inactive); for `O=C(N/N=C/c1cccnc1)c1ccc(F)cc1`: 10.8% (inactive).
On to `Clc1ccc(N/N=C/c2cccs2)nn1`, for which the “inhibition” value is -13% (inactive).
As to `CSc1nnc(-c2cccc(NC(=S)NN)c2)o1`, the “inhibition” value is 7.59% (inactive).
`Cc1ccc2cc(CN(Cc3ccc(F)cc3)Cc3nnnn3C3CCCC3)c(=O)[nH]c2c1`: the “inhibition” value was 8.53% (inactive).
As for `Nc1ccc(S(=O)(=O)c2ccc(N)cc2)cc1`, the “inhibition” value is -5.09% (inactive).
Turning to `Cc1ccc(NC(=S)NCc2cccnc2)cc1`, the “inhibition” value was 5.02% (inactive).
The same measure for `CCc1nnc(NC(=O)c2ccc(S(C)(=O)=O)cc2)s1`: -14.3% (inactive); for `O=C(O)c1cnn2c1NC(c1cccs1)CC2C(F)(F)F` (configuration not stated): 16.9% (inactive).
In the case of `CCCn1c(SCc2ccc(Cl)cc2)nc2c1c(=O)[nH]c(=O)n2C`, the “inhibition” value is -20.7% (inactive).
As to `NS(=O)(=O)c1ccc(CCNC(=O)C(=O)C2C(=O)Nc3ccccc32)cc1` (configuration not stated), the “inhibition” value was -11.2% (inactive).
The same measure for `NS(=O)(=O)c1ccc(CCNS(=O)(=O)c2cccc(C(=O)O)c2)cc1`: -9.07% (inactive); for `COC(=O)C1=C(C)N(CC2CC2)C(=O)N[C@H]1c1ccc(Br)cc1`: 11.5% (inactive); for `COC(=O)C1=C(C)N(Cc2ccco2)C(=O)N[C@H]1c1ccc(Br)cc1`: -1.77% (inactive).
`CC(C)CC(c1nnnn1Cc1ccco1)N1CCN(c2cccc(Cl)c2)CC1` (configuration not stated): the “inhibition” value was -13% (inactive).
In the case of `CCCC(C(=O)NCC1CCCO1)N(Cc1ccco1)C(=O)CNS(=O)(=O)c1ccc(F)cc1` (configuration not stated), the “inhibition” value is -8.97% (inactive).
With `Cc1c(C2(O)C(=O)Nc3ccc(F)cc32)c(=O)n(-c2ccccc2)n1C` (configuration not stated), the “inhibition” value was -5.34% (inactive).
Consider `Nc1nn2cc(-c3ccccc3)nc2c2ccccc12`, for which the “inhibition” value was 15.4% (inactive).
Take `Nc1nc2ccccc2cc1-c1cccs1`: the “inhibition” value was 12.7% (inactive).
In the case of `Nc1ccc(N=Nc2ccccc2)c(N)n1`, the “inhibition” value is 22.1% (inactive).
To `Cc1ccc(CN2C3=NCCN3c3ccccc32)cc1` belongs 29.4% (inactive); to `Cc1cccc(CN2C3=NCCCN3c3ccccc32)c1`, 15.7% (inactive); to `O=C(CSc1ccc(Cl)cc1)c1ccco1`, 26.8% (inactive).
As for `O=C(COc1ccc(Cl)cc1)N1CCCCC1`, the “inhibition” value was 9.39% (inactive).
Regarding `CC(C)(C)NC(=O)/C=C/c1ccc(C(F)(F)F)cc1`, the “inhibition” value is -6.9% (inactive).
For the compound `CC(=O)C1C(c2ccc(OC(F)F)cc2)NC(=O)NC1(O)C(F)(F)F` (configuration not stated), the “inhibition” value was -15.1% (inactive).
The same measure for `c1ccc2c(SCc3cn4ccccc4n3)nncc2c1`: 4.71% (inactive).
With `O=C(Cn1c(C(F)(F)F)nc2ccccc21)NCCCN1CCOCC1`, the “inhibition” value was -3.11% (inactive).
Take `Cc1cccc(N(C(=O)CCC(=O)Nc2ccccn2)C(C(=O)NC(C)C)c2ccc(O)cc2)c1` (configuration not stated): the “inhibition” value is 15% (inactive).
Turning to `CC(C(=O)NC1CCCCC1)N1CCN(C)CC1` (configuration not stated), the “inhibition” value is 1.49% (inactive).
Consider `O=C(CCS(=O)(=O)c1ccccc1)Nc1ccc2c(c1)C(=O)NC2=O`, for which the “inhibition” value is -16.3% (inactive).
For the compound `CCCCCCNC1=NCCS1`, the “inhibition” value is 27.9% (inactive).
As for `CC(=O)Cc1nsc(NC(=O)c2csc3c2CCCC3)n1`, the “inhibition” value is 28% (inactive).
The same measure for `C[N+](C)(CCCCCC[N+](C)(C)CCCN1C(=O)c2cccc3cccc(c23)C1=O)CCCN1C(=O)c2cccc3cccc(c23)C1=O`: 28.2% (inactive); for `CCOC(=O)CNC(=O)Cn1c(C)cc2ccccc2c1=O`: 12.6% (inactive).
To `CCn1c(=N)n(CC(=O)c2ccc(OC)cc2)c2ccccc21` belongs 31.4% (inactive); to `Cc1ccc(-n2c(=O)c3sccc3n(CC(=O)NC3CCCCC3)c2=O)cc1`, 15.9% (inactive).
In the case of `COc1ccc(/C=N/NC(=O)c2cc3c(OC)ccc(OC)c3[nH]2)cc1O`, the “inhibition” value was -4.36% (inactive).
Regarding `O=C(CSc1nnc(-c2cccnc2)n1Cc1ccco1)c1ccc2ccccc2c1`, the “inhibition” value was -19.2% (inactive).
On to `Cc1cc(NCCCn2ccnc2)n2ncc(-c3ccccc3)c2n1`, for which the “inhibition” value was 8.67% (inactive).
As for `Cc1cc(C)nc(SCC(=O)NCc2ccco2)n1`, the “inhibition” value is 9.9% (inactive).
The same measure for `Cc1ccccc1Cn1c(=O)n(CCCC(=O)NCc2ccco2)c(=O)c2ccccc21`: -18.6% (inactive).
Take `COc1ccc(CNCCc2c[nH]c3ccccc23)c(OC)c1C`: the “inhibition” value is 9.27% (inactive).
To `COc1ccccc1NC(=O)Cn1c(=O)n(CCc2c[nH]c3ccccc23)c(=O)c2cccnc21` belongs 26.1% (inactive); to `CCOC(=O)Cn1c(=O)oc2cc(S(=O)(=O)NCC3CCCO3)ccc21` (configuration not stated), -17.4% (inactive); to `Cc1ccc(N2CC(C(=O)OCc3ccccc3F)CC2=O)cc1` (configuration not stated), 1.86% (inactive).
As to `C=C(C)Cn1c(SCC#N)nc2ccccc2c1=O`, the “inhibition” value is -22.7% (inactive).
On to `Cc1cc(C(F)F)n2nc(C(=O)Nc3cc(C)on3)nc2n1`, for which the “inhibition” value was 15.3% (inactive).
Regarding `CCc1nc(C)ccc1OCC(=O)N(CC)CC`, the “inhibition” value was -8.77% (inactive).
`CNS(=O)(=O)c1cccc(C(=O)OCc2cc(=O)oc3c(C)c(O)ccc23)c1`: the “inhibition” value was 1.59% (inactive).
The same measure for `[O-][n+]1onc2c1CCc1[nH]c(-c3ccccc3)nc1-2`: -7.84% (inactive); for `CN(C)C(/C=C/Nc1ccc(F)cc1F)=C(C#N)C#N`: 5.93% (inactive).
Regarding `CC(=O)Nc1cccc(NS(=O)(=O)Cc2ccc(Cl)cc2)c1`, the “inhibition” value is 1.33% (inactive).
Consider `CC(=O)Nc1cccc(NC(=O)Nc2ccc(C)c(Cl)c2)c1`, for which the “inhibition” value was 9.85% (inactive).
On to `O=C(Cn1c(=O)oc2ccccc21)N1CCN(c2ccc(N3CCOCC3)nn2)CC1`, for which the “inhibition” value is -8.66% (inactive).
Turning to `CCn1c(SCC(=O)Nc2oc(-c3ccccc3)c(-c3ccccc3)c2C#N)nnc1-c1ccco1`, the “inhibition” value was -4.5% (inactive).
Take `O=C(O)Cn1c(=O)c2c3c(sc2n(Cc2ccccc2F)c1=O)CCCC3`: the “inhibition” value was 4.22% (inactive).
As to `O=C1CCCC(=O)N1c1ccc(N2CCOCC2)c([N+](=O)[O-])c1`, the “inhibition” value is -18.8% (inactive).
To `Cc1cc(N2CCCCC2)c(F)cc1[N+](=O)[O-]` belongs 1.62% (inactive); to `Cc1cnc(NC(=O)CN2C(=O)C3CC=CCC3C2=O)s1` (configuration not stated), 9.52% (inactive).
To `O=C(Nc1ccccc1)c1ccc2nsnc2c1` belongs -11.4% (inactive).
Turning to `Cc1ccccc1N1C(N)=NC(N)=NC1(C)C`, the “inhibition” value is -17.2% (inactive).

In general, inhibition refers to the relative decrease from the control value, in per cent.
